Rows were chosen to be rich in hits. Some 0.49% of all compounds tested hit in one or more screens of this group.
USP1 inh: blocks the human USP1/UAF1 deubiquitinase complex; recombinant USP1/UAF1, Ub-Rhodamine cleavage fluorescence; Potency, µM (highest dose often 57.1 µM), actives largely listed as inhibitors; 390,000 compounds, 0.23% hits; AID 743255; further: nearly all actives have a fitted effect of over 60% in size
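1 nM enzyme complex + cpd, 15 min RT; start with Ub-Rho 150nM final; kinetic fluorescence ex 480/em 540, 6 reads q60 s. Buffer 50mM HEPES pH 7.8, 0.5mM EDTA, 0.1 mg/ml BSA, 1mM TCEP, 0.01% Tween-20.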
EPAC2 agonist: EPAC2 (human) agonism; Q8WZA2; EPAC2 activation, biochemical qHTS; response scale: 100% = 6.5 mM cAMP response; Potency, µM (titrated, usually from 154 µM), hits mostly activators; 360,000 compounds, 0.079% hits; further: nearly all actives have a fitted effect of over 50% in size
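Nucleotide exchange monitored as fluorescence drop when BODIPY-GDP leaves Rap1B. Reaction: 100 nM EPAC2, 250 nM RAP1B-BODIPY-GDP, 50 uM GDP, room temperature, kinetic read over 30 min. Activity expressed relative to 6.5 mM cAMP.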
EPAC1 antag: antagonists of human EPAC1; EPAC1 GEF assay, Rap1b-BODIPY-GDP exchange fluorescence; 360,000 compounds, 0.14% hits; O95398; Potency, µM (top dose mostly 115 µM), actives largely listed as inhibitors; AID 720709; further: nearly all actives have a fitted effect of over 50% in size
EPAC1 agonist: activates human EPAC1 exchange factor. O95398. EPAC1 agonist qHTS, biochemical assay; response scale: 100% = response to 6.5 mM cAMP. Potency, µM (titrated, usually from 154 µM), most hits filed as activators. 360,000 compounds, 0.073% hits. AID 720707; further: nearly all actives have a fitted effect of over 60% in size
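Nucleotide exchange by EPAC1 (100 nM) on Rap1B–BODIPY-GDP (250 nM) in the presence of 50 uM GDP is tracked fluorescently at 480/540 nm over 30 min. Signals are normalized to a 6.5 mM cAMP control.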
EPAC2 antag: blocks human EPAC2 exchange factor. Q8WZA2. EPAC2 GEF exchange of Rap1B-BODIPY-GDP, fluorescence. Potency, µM (highest dose often 114 µM), most hits filed as inhibitors. 360,000 compounds, 0.18% hits; further: nearly all actives have a fitted effect of over 45% in size
Hits are given with their value; i = inactive; ? = inconclusive; nt = no result given. The call rests on the fitted dose curve; in most records, active means well fitted curve in the direction sought with a large enough effect; inconclusive means small, poorly fitted or top-dose-only effect, or another doubt; inactive means no such curve, though single readings can be large; an effect the other way counts as inactive or inconclusive.

SMILES | USP1 inh | EPAC2 agonist | EPAC1 antag | EPAC1 agonist | EPAC2 antag
c1ccc(NN(Cc2cnccn2)c2ccccc2)cc1 | i | i | i | i | ?
O=[N+]([O-])c1ccccc1N=Nc1ccc(O)cc1O | ? | i | ? | i | i
Oc1sc(C=Nc2ccccc2)c2ccccc12 | 28.2µM | ? | i | i | i
COc1ccc(OC)c(/C=C2\Oc3cc(OCC(=O)N4CCC[C@H]4C(=O)O)ccc3C2=O)c1 | i | i | i | i | i
CCN1CCN(Cc2c(O)ccc3c2O/C(=C\C=C\c2ccccc2OC)C3=O)CC1 | 28µM | ? | i | 56µM | i
Cc1ccc(S(=O)(=O)CC(=O)Nc2nc3c(C)cc(C)cc3s2)cc1 | i | nt | nt | nt | nt
O=C1C=C(c2c(O)ccc3ccccc23)c2ccccc2C1=O | 28.2µM | i | 35.5µM | i | ?
Cc1cc(=O)n2[nH]c(C)c(-c3ccccc3)c2n1 | i | i | i | i | i
Brc1ccc(-c2csc(-c3c[nH]c4ccccc34)n2)cc1 | i | 40µM | i | i | i
Cc1cc(C)cc(NC(=O)Cn2c(=O)n(Cc3ccco3)c(=O)c3oc4ccccc4c32)c1 | i | nt | nt | nt | nt
COc1cc2c(cc1OC)C1(C)N(CC2)C(C(C)=O)=NN1c1ccc(Cl)cc1 (configuration not stated) | i | i | i | i | 25µM
CCN(CC)c1nc(N)c2c(N)nc3c(c2c1C#N)CC(c1ccccc1)O3 (configuration not stated) | i | i | i | i | i
CC1=CC(C)(C)N(C(=O)CCl)c2cc(C)ccc21 | i | i | i | i | 50.1µM
CC(C)N=c1scc(-c2ccco2)n1/N=C/c1ccc(O)c(O)c1 | i | ? | ? | i | i
Cc1ccc(C)c(NC(=O)CSc2nc3nc(-c4cccs4)cc(C(F)(F)F)c3c(=O)[nH]2)c1 | ? | i | i | i | i
CC1CCN(Cc2c(O)ccc3c2O/C(=C\c2ccco2)C3=O)CC1 | 32µM | i | i | i | i
CCOC(=O)c1ccc(NC(=O)C2CCCN(c3ncnc4onc(-c5ccc(F)cc5)c34)C2)cc1 (configuration not stated) | i | nt | nt | nt | nt
COc1ccc(OC)c(/C=C/c2nc3ccccc3[nH]c2=O)c1 | i | ? | i | 89.1µM | i
COC(=O)c1cc(C)nc2c1C(=O)C(=O)C=C2N1CCOCC1 | 1.26µM | ? | 3.55µM | i | ?
Cc1ccc(S(=O)(=O)N2[C@@H](c3cccc(Cl)c3)C(C(=O)O)=CC[C@H]2c2ccc(C(C)C)cc2)cc1 | ? | i | 56µM | i | i
COC(=O)C1=C(C)NC(C)=C([N+](=O)[O-])C1c1ccccc1C(F)(F)F (configuration not stated) | i | i | i | i | 50.1µM
CCn1cc(/C=C/c2cc[n+](C)cc2)c2ccccc21 | ? | ? | i | i | i
NC(=O)c1ccc(N=C2C(=O)Nc3ccc([N+](=O)[O-])cc32)cc1 | 14µM | i | ? | i | ?
Cc1ccc(C(=O)c2coc3ccc(O)c(Cl)c23)cc1 | i | i | 20µM | i | ?
CN=c1scc(-c2cccs2)n1/N=C/c1ccc(O)c(O)c1O | i | i | ? | i | i
SMILES | USP1 inh | EPAC2 agonist | EPAC1 antag | EPAC1 agonist | EPAC2 antag
O=C(Cn1ccc(=O)[nH]c1=O)NCCO | i | i | i | i | i
O=c1ccc2c(-c3ccccc3)c3ccc(O)cc3oc-2c1 | 3.5µM | i | i | ? | i
CC1(C)Cc2c(sc(NC(=O)COc3cccc4ccccc34)c2C#N)C(C)(C)N1 | 18µM | i | i | i | i
Cc1ccc(NC(=O)CN2CCSc3ccc(S(=O)(=O)N4CCCC4)cc32)cc1C | i | nt | nt | nt | nt
CCOC(=O)Cc1csc(NS(=O)(=O)c2ccccc2)n1 | i | i | i | i | i
C=CCn1c(C)c(/C=C/c2cc[n+](C)cc2)c2ccccc21 | 35µM | i | i | ? | i
COc1ccc(/C=C2\Oc3cc(OC(=O)N4CCOCC4)ccc3C2=O)cc1 | i | i | i | i | i
